Screening data from PubChem.
GLP1R inv ag: acts as inverse agonist at human GLP-1 receptor. Potency, µM (highest dose often 38.3 µM), for the others: at the highest dose activity change, negative = inhibition, hits mostly inhibitors. 410,000 compounds, 1.6% hits. P43220. HEK293 GLP-1R CRE-luciferase, luminescence, 24 h; GLP-1R form is constitutively active; also: % is scaled to controls: 0 for no effect and ±100 for the full control effect; nearly all actives have a fitted effect of over 55% in size
Target sequence (P43220 whole entry, looked up): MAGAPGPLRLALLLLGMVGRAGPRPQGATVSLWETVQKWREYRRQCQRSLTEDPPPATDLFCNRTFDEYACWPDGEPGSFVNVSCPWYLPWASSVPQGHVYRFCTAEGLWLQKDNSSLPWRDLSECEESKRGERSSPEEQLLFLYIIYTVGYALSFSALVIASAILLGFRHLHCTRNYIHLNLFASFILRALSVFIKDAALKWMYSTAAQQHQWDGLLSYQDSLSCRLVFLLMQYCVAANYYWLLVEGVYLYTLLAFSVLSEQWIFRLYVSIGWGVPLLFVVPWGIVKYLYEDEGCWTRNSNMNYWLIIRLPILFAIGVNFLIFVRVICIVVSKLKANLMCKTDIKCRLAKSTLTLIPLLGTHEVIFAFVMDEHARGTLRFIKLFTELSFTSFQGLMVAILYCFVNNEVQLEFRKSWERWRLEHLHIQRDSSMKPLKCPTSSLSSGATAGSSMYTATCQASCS
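Constitutively active GLP-1R drives a cAMP-responsive luciferase in stably transfected HEK293 cells; test compounds are added after overnight (12 h) attachment and left 24 hr, and signal loss in luminescence marks inhibition.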
GLP1R cytotox: cytotoxicity in counter-screen for GLP-1R inverse agonists. 410,000 compounds, 0.13% hits. Potency, µM (top dose mostly 38.3 µM), without a hit: at the highest dose activity change, negative = inhibition, most hits filed as inhibitors. HEK293 cAMP-luciferase reporter cells, luminescence, 24 h. AID 624418;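 also: loss of luciferase light is scored as toxicity; % is scaled to controls: 0 for no effect and ±100 for the full control effect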
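Luminescence readout: signal drop marks cytotoxicity. Plated cells grew 12 h at 37 °C, 5% CO2, received 23 nL compound for 24 h, then got luciferase reagent, read after 12 min at RT.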
BRCA1 expr act: activators of BRCA1 expression; Potency, µM (titrated, usually from 46.1 µM), inactives show top-dose activation, hits mostly activators; AID 624202; MCF7-BRCA1-FFLuc reporter, luminescence, 48 h; response scale: scaled: vehicle 0%, 10 µM genistein 100%; 380,000 compounds, 1.1% hits; also: nearly all actives have a fitted effect of over 80% in size
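Quantitative HTS in MCF7 cells stably reporting BRCA1 expression via firefly luciferase. Compound treatment lasts 48 h at 37 °C in phenol-red free MEM. Activation is expressed relative to genistein at 10 microM and DMSO.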
GLP1R ag: agonists of human GLP-1 receptor. Potency, µM (doses to about 45.6 µM), inactives show at the top dose activation, actives largely listed as activators. P43220. 380,000 compounds, 0.007% hits. HEK293 GLP-1R CRE-luciferase, luminescence, 4-6 h; cells express a hypersensitive GLP-1R form; also: % of control where 0% means no effect
* = called active by the depositor; i = inactive; ? = inconclusive; . = no result given; [ ] = remark or other dose. Sampled rows, rich in hits. Any-hit rate of the full collection: about 2.6%. Calls follow the shape of the dose curve; as a rule, active = well fitted curve in the direction sought with a large enough effect; inconclusive = small, poorly fitted or top-dose-only effect, or another doubt; inactive = no such curve, though single readings can be large; an effect the other way counts as inactive or inconclusive. Potency is read from the fitted curve at half-maximal effect.

SMILES | GLP1R inv ag | GLP1R cytotox | BRCA1 expr act | GLP1R ag
CCOc1ccc(C(=O)N(CC)CC(=O)Nc2ccc3c(c2)OCCO3)cc1 | 5% | 0% | ? | -1%
O=[N+]([O-])c1cccc(-c2nc(-c3cccs3)c(-c3cccs3)[nH]2)c1 | 2.5µM* | 0% | -49% | 1%
Cc1ccccc1-c1csc(N)n1 | -14% | -1% | 71% | 7%
COc1ccc(Br)cc1CNC(=O)CCCc1cn(C)c2ccccc12 | 22µM* | -6% | -22% | 5%
CC(C)CCNC(=O)C1(C)CCN1Cc1ccc2ccccc2c1 (stereo not drawn) | 10µM* | 0% | -13% | 8%
Nc1ccc(S(=O)(=O)NC2(C(F)(F)F)NC(=O)N(Cc3ccccc3)C2=O)cc1 (stereo not drawn) | -4% | -2% | -11% | -2%
C(=C\c1ccccc1)/C=N/Nc1nc2ccccc2s1 | 0% | 9% | 7.9µM* | -11%
O=C(Nc1ccc(Cl)c(C(F)(F)F)c1)C1CCCN(S(=O)(=O)c2cccc3cccnc23)C1 (stereo not drawn) | 42% | 1% | . | .
CCCCc1ccc(NC(=O)c2ccc(=O)n(Cc3cccc(C)c3)c2)cc1 | 7.1µM* | -22% | -51% | -5%
Fc1ccc(CSc2nc3ccccc3[nH]2)c2ccccc12 | 10µM* | -9% | 0% | 0%
Cc1ccc(NC(=O)Cn2ccn(-c3ccc(F)c(F)c3)c(=O)c2=O)cc1C | 13% | 1% | . | .
O=C(Nc1ccc(Br)cc1)c1ccco1 | 7% | 10% | ? | -2%
CC(C)c1ccc(Nc2c(-c3ccccc3O)nc3cnccn23)cc1 | 10µM* | 1% | -66% | -7%
O=C1CC(N(Cc2cccs2)C(=O)Nc2ccccc2)C(=O)N1c1ccc(Cl)cc1 (stereo not drawn) | 8.9µM* | -16% | -47% | -28%
NCC/C=C1/c2ccccc2CSc2ccccc21 | 3.2µM* | ? | -48% | -2%
Nc1nc(Sc2ccc(C(F)(F)F)cc2[N+](=O)[O-])n[nH]1 | 8% | 19% | 39% | 18%
CCC(=O)Nc1ccccc1C(=O)OCC(=O)c1ccccc1 | -2% | -11% | 2µM* | 0%
COc1ccc(C(O)c2nc(-c3cnc4ccccc4c3)cs2)cc1 (stereo not drawn) | 20% | 3% | 91% | 12%
CCN(Cc1ccccc1)c1ccc(/C=N/N=C(N)N)cc1 | 10µM* | -25% | -74% | -18%
CN(c1cccc(NC(=O)CN(c2ccc(C34CC5CC(CC(C5)C3)C4)cc2)S(C)(=O)=O)c1)S(C)(=O)=O | 3.2µM* | 10µM* | -93% | 5%
COc1ccc(NC(=O)Cc2ccc(Cl)c(Cl)c2)cn1 | -2% | 0% | 34% | 13%
CCOC(=O)c1c(-c2ccccc2)csc1NC(=O)c1cc(-c2cccc(OC)c2)on1 | 7% | 2% | . | .
O=C(CSc1nc(=O)n(Cc2ccccn2)c2c1CCC2)Nc1ccccc1 | -8% | 1% | 0% | .
Cc1ccc(C)c(S(=O)(=O)N2CCN(C(=O)CSC(=S)N3CCCC3)CC2)c1 | ? | -10% | -4% | 12%
CCCCC[C@@H](C)N1C[C@@H](COCc2ccccc2)Oc2cc(N3CC[C@@H](O)C3)ccc2S1(=O)=O | 14µM* | -21% | -36% | 1%
SMILES | GLP1R inv ag | GLP1R cytotox | BRCA1 expr act | GLP1R ag
O=c1cc(CSc2nc3ccccc3[nH]2)c2ccccc2[nH]1 | 0% | 5% | 32% | 12%
COC(=O)c1ccc(CNC(=O)COC(=O)/C=C/c2cccc(OC)c2)cc1 | -4% | 2% | 18% | -7%
Cc1c(Cl)cccc1NC(=O)c1cc2sccc2n1Cc1ccc(F)cc1 | ? | ? | -18% | -3%
O=C(COc1ccc(C(=O)c2ccccc2)cc1)NC1CCCCCC1 | 8.9µM* | -13% | -51% | 1%
CCn1cc(CN2CCC(C(=O)Nc3ccc(Oc4ccccc4)nc3)CC2)cn1 | -11% | 25% | -26% | -15%
FC(F)(F)COc1nc(N2CCOCC2)nc(N(c2ccccc2)c2ccccc2)n1 | ? | 8% | -56% | 0%
N=c1c2c(ncn1Cc1ccco1)Oc1c(ccc3ccccc13)C2c1ccccc1 (stereo not drawn) | 4µM* | ? | -103% | 18%
Clc1ccc(-c2nnc(CSc3nnc(-c4cccs4)n3Cc3ccccc3)o2)cc1 | 10µM* | -19% | -56% | -8%
CCCC1CC(=O)NC1(C(=O)OCC)C(=O)OCC (stereo not drawn) | 2% | 3% | 3% | -8%
O=C(/C=C/c1ccc2ccccc2c1)c1ccoc1 | 19% | 1% | 13µM* | -2%
C/C(=N\NC(=O)c1cccc2ccccc12)c1ccccn1 | ? | ? | -12% | 2%
NC(Cc1ccccc1)c1csc(Nc2ccc(C(=O)c3ccccc3)cc2)n1 (stereo not drawn) | 10µM* | ? | 0% | -3%
O=C(Nc1nc(-c2ccc(Br)cc2)ns1)c1ccccc1F | 3% | 1% | . | .
Cc1ccc(-n2c(C)cc(/C=C3\SC(=O)NC3=O)c2C)cc1 | -18% | 0% | ? | -5%
Cc1ccc(S(=O)(=O)NCC(c2ccccc2)N2CCCCC2)cc1 (stereo not drawn) | 10µM* | 7% | -1% | 6%
Cc1ccnc(SCC(=O)c2cc3ccccc3o2)n1 | 7% | 11% | 8.9µM* | -7%
O=C(CCSCc1ccccc1Cl)N1CCN(c2ccc(F)cc2)CC1 | ? | -7% | . | .
NC1(C(=O)O)CSSC1 | ? | 11µM* | -93% | 0%
COc1ccc(-n2cc(-c3ccccc3)c3c(NCCc4ccc(OC)c(OC)c4)ncnc32)cc1 | ? | -11% | . | .
O=C(Nc1ccccc1)Nc1cc(Cl)cc(Cl)c1 | 2.8µM* | ? | -75% | -47%
O=[N+]([O-])c1ccc(SNc2ccccc2)c([N+](=O)[O-])c1 | 11µM* | ? | -38% | 1%
O=C(NC(=S)Nc1ccccc1CO)C1CCCCC1 | -9% | 5% | 56% | 26%
C/C(=N/OCc1ccc(Br)cc1)c1ccccn1 | ? | -2% | 3.5µM* | 17%
CC(C)(C)S(=O)(=O)N1C[C@H]2C(=CC[C@@H]3C(=O)N(c4ccccc4)C(=O)[C@@H]32)[C@H]1CCO | 3% | -3% | 1% | -8%
O=c1c(Br)c(N2CCOCC2)cnn1-c1ccccc1 | 1% | -9% | 13µM* | -5%
COc1ccc(-c2nc3ccccc3o2)cc1NC(=O)C(C)(C)Oc1ccc(Br)cc1 | 5% | -13% | 1% | 14%
CC(C)(C)c1nnc(NC(=O)COc2ccc3c(c2)OCO3)s1 | ? | 8% | 2.5µM* | -1%
CC(C)(CC(=O)O)CC(=O)N1CCN(c2nc3ccc(Cl)cc3s2)CC1 | 69% | 7% | 49% | -4%
Cc1ccc(C(=O)NCCSC(C)(C)C)cc1 | ? | -1% | 31% | -26%
